These results are taken from PubChem BioAssay (EPA / NIEHS).

Active and inactive are the calls of the source. How the source made its calls: active means hit-call score of the fitted dose curve at least 0.9, where 1 is the maximum; inactive means score below 0.9.

Read-out in one test: Interferon-gamma inducible Protein 10 (IP10), CXCL10 (gene 3627)
Kind of test: BSK_BE3C_IP10: BioMAP Diversity Plus: BE3C Assay for Interferon-gamma inducible Protein 10 (IP10) Biomarker Activity (AID 2283034). The conditions noted are these: primary human bronchial epithelial cells; actives raise or lower the signal. The essentials: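 Human primary bronchial epithelial cells were exposed to chemicals for 24 hours, after which IP-10 levels were measured by ELISA. Data were fitted bidirectionally against DMSO, which served as the negative control and activity baseline.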
For `Clc1nc(Cl)c(Cl)c(Cl)c1Cl`, the outcome was inactive.
`CC[C@H]1OC(=O)[C@H](C)[C@@H](O[C@H]2C[C@@](C)(OC)[C@@H](O)[C@H](C)O2)[C@H](C)[C@@H](O[C@@H]2O[C@H](C)C[C@H](N(C)C)[C@H]2O)[C@](C)(O)C[C@@H](C)C(=O)[C@H](C)[C@@H](O)[C@]1(C)O`: the result was inactive.
Regarding `CCOc1cccc(-n2cc(C(=O)N3CCN(c4cc(C(=O)O)c5ccccc5c4)CC3)nc2-c2ccc(C)cc2)c1`, the AC50 was 15 µM (active).
For the compound `CC(C)CCCCCCOC(=O)c1ccc(C(=O)OCCCCCCC(C)C)c(C(=O)OCCCCCCC(C)C)c1`, the result was inactive.
For the compound `Cc1[nH]cnc1C[C@H]1CCc2c(C)c3ccccc3n2C1=O`, the result was inactive.
Still for that read-out and setting: the entry for `Oc1ccc2c(c1)-c1ccccc1C2` is “inactive”; for `CCCN(C1CCN(C(=O)C2CCNCC2)CC1)[C@@H]1CCc2ccc(OC)cc2C1` it is “inactive”.
`COC(=O)c1ccccc1O`: the outcome was inactive.
With `COCCOCCOCCOC`, the result was inactive.
As for `O=c1[nH]c2ccc(S(=O)CCN3CCC(Cc4ccc(F)cc4)CC3)cc2o1` (stereo not drawn), the result was inactive.
Take `O=C(O)CC(O)C(=O)O` (stereo not drawn): the outcome was inactive.
As for `CC(C)CC(C)(O)C#CC(C)(O)CC(C)C` (stereo not drawn), the outcome was inactive.
`CC/C(=C\C(=N/O)C(N)=O)C(C)[N+](=O)[O-]` (stereo not drawn): the AC50 was 29.8 µM (active).
In the case of `COCCOc1cc2cc(C(=O)NC3CCN(C(C)C)CC3)n(CC(=O)Nc3ccc(Cl)cn3)c2cn1`, the result was inactive.
Still for that read-out and setting: the entry for `COC(=O)CC(=O)OC` is “inactive”.
Turning to `C1N2CN3CN1CN(C2)C3`, the result was inactive.
For the compound `CNCc1ccc(NC(=O)c2c[nH]c3c2C(=O)CCC3)cc1`, the result was inactive.
Turning to `CC(=O)OC[C@H]1O[C@@](COC(C)=O)(O[C@H]2O[C@H](COC(C)=O)[C@@H](OC(C)=O)[C@H](OC(C)=O)[C@H]2OC(C)=O)[C@@H](OC(C)=O)[C@@H]1OC(C)=O`, the result was inactive.
Take `O=C(O)c1cc(N=Nc2ccc(S(=O)(=O)Nc3ccccn3)cc2)ccc1O`: the result was inactive.
For `CCCCCCCCO`, the result was inactive.
As to `CN(C)c1ccc(Cc2ccc(N(C)C)cc2)cc1`, the AC50 was 28.8 µM (active).
`C[C@](N)(Cc1ccc(O)c(O)c1)C(=O)O`: the result was inactive.
In the case of `CCOCCOCCOCCO`, the outcome was inactive.
Regarding `CC[C@H]1CC[C@H](NCc2cc3c(cc2OC)[C@H]2C[C@H]2C(=O)N3C)[C@H](c2ccccc2)N1`, the result was inactive.
Turning to `Nc1ccc(Nc2ccccc2)cc1`, the outcome was inactive.
Take `On1ccccc1=S`: the AC50 was 3.8 µM (active).
For `CCOC(=O)CC(CC(=O)OCC)(OC(C)=O)C(=O)OCC`, the outcome was inactive.
Consider `O=C(O)c1cccc(Oc2ccccc2)c1`, for which the result was inactive.
As for `Cn1cnc([N+](=O)[O-])c1Sc1ncnc2nc[nH]c12`, the result was inactive.

Read-out in a further test: Monokine induced gamma interferon (MIG), CXCL9 (gene 4283)
Kind of test: BSK_BE3C_MIG: BioMAP Diversity Plus: BE3C Assay for Monokine induced gamma interferon (MIG) Biomarker Activity (AID 2283035).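 On outcome: MIG protein measured by ELISA in BE3C cultures after 24 h of dosing.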 Particulars: primary human bronchial epithelial cells; actives raise or lower the signal. Summed up: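 MIG level was determined by ELISA after 24 h chemical treatment of primary human bronchial epithelial cells. Values were fitted bidirectionally with DMSO as the negative control and activity baseline.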
As to `Clc1nc(Cl)c(Cl)c(Cl)c1Cl`, the outcome was inactive.
For the compound `CC[C@H]1OC(=O)[C@H](C)[C@@H](O[C@H]2C[C@@](C)(OC)[C@@H](O)[C@H](C)O2)[C@H](C)[C@@H](O[C@@H]2O[C@H](C)C[C@H](N(C)C)[C@H]2O)[C@](C)(O)C[C@@H](C)C(=O)[C@H](C)[C@@H](O)[C@]1(C)O`, the outcome was inactive.
For `CCOc1cccc(-n2cc(C(=O)N3CCN(c4cc(C(=O)O)c5ccccc5c4)CC3)nc2-c2ccc(C)cc2)c1`, the half-maximal activity concentration (AC50) is 32.6 µM (active).
On to `CC(C)CCCCCCOC(=O)c1ccc(C(=O)OCCCCCCC(C)C)c(C(=O)OCCCCCCC(C)C)c1`, for which the outcome was inactive.
As to `Cc1[nH]cnc1C[C@H]1CCc2c(C)c3ccccc3n2C1=O`, the result was inactive.
Consider `Oc1ccc2c(c1)-c1ccccc1C2`, for which the result was inactive.
As for `CCCN(C1CCN(C(=O)C2CCNCC2)CC1)[C@@H]1CCc2ccc(OC)cc2C1`, the outcome was inactive.
`COC(=O)c1ccccc1O`: the result was inactive.
For `COCCOCCOCCOC`, the outcome was inactive.
Regarding `O=c1[nH]c2ccc(S(=O)CCN3CCC(Cc4ccc(F)cc4)CC3)cc2o1` (stereo not drawn), the outcome was inactive.
The same measure, in the same setting: the entry for `O=C(O)CC(O)C(=O)O` (stereo not drawn) is “inactive”; for `CC(C)CC(C)(O)C#CC(C)(O)CC(C)C` (stereo not drawn) it is “inactive”.
The same measure, in the same setting: the entry for `CC/C(=C\C(=N/O)C(N)=O)C(C)[N+](=O)[O-]` (stereo not drawn) is “inactive”; for `COCCOc1cc2cc(C(=O)NC3CCN(C(C)C)CC3)n(CC(=O)Nc3ccc(Cl)cn3)c2cn1` it is “inactive”.
For the compound `COC(=O)CC(=O)OC`, the result was inactive.
Turning to `C1N2CN3CN1CN(C2)C3`, the outcome was inactive.
As for `CNCc1ccc(NC(=O)c2c[nH]c3c2C(=O)CCC3)cc1`, the outcome was inactive.
As to `CC(=O)OC[C@H]1O[C@@](COC(C)=O)(O[C@H]2O[C@H](COC(C)=O)[C@@H](OC(C)=O)[C@H](OC(C)=O)[C@H]2OC(C)=O)[C@@H](OC(C)=O)[C@@H]1OC(C)=O`, the result was inactive.
`O=C(O)c1cc(N=Nc2ccc(S(=O)(=O)Nc3ccccn3)cc2)ccc1O`: the outcome was inactive.
As for `CCCCCCCCO`, the outcome was inactive.
Consider `CN(C)c1ccc(Cc2ccc(N(C)C)cc2)cc1`, for which the outcome was inactive.
Take `C[C@](N)(Cc1ccc(O)c(O)c1)C(=O)O`: the outcome was inactive.
Consider `CCOCCOCCOCCO`, for which the result was inactive.
For `CC[C@H]1CC[C@H](NCc2cc3c(cc2OC)[C@H]2C[C@H]2C(=O)N3C)[C@H](c2ccccc2)N1`, the result was inactive.
In the case of `Nc1ccc(Nc2ccccc2)cc1`, the outcome was inactive.
For `On1ccccc1=S`, the AC50 is 5.25 µM (active).
Turning to `CCOC(=O)CC(CC(=O)OCC)(OC(C)=O)C(=O)OCC`, the outcome was inactive.
Turning to `O=C(O)c1cccc(Oc2ccccc2)c1`, the result was inactive.
As to `Cn1cnc([N+](=O)[O-])c1Sc1ncnc2nc[nH]c12`, the result was inactive.
